Results from PubChem BioAssay AID1569 (National Center for Advancing Translational Sciences (NCATS), 2009).
Results filed as inconclusive are left out. Unmarked numbers belong to inactive results. Active and inactive are the calls of the source. Calls come from the whole dose curve; as a rule, active = well fitted inhibition curve with a large enough effect; inconclusive = small, poorly fitted or top-dose-only effect, or effect the other way, or another doubt; inactive = no such curve, though single readings can be large or run the other way.

assay: Confirmation Concentration-Response Assay for lipid storage modulators; settings: Drosophila S3 cells, lipid droplet BODIPY/CellTracker ratio, 18-24 h; series mostly up to 46.1 µM; activity change, negative = inhibition: at the top concentration; note: nearly all actives have a fitted effect of over 80% in size
Excerpt: NIH Molecular Libraries Probe Production Centers Network [MLPCN] NIH Chemical Genomics Center [NCGC] MLPCN Grant: 1 R03 MH085686-01 Assay Submitter (PI): Beller, Mathias; Max-Planck-Institut fur Biophysikalische Chemie NCGC Assay Overview: Storing lipids as a reservoir for energy or the anabolism of elementary metabolites is a common feature of probably all cells and is conserved from bacteria to humans. The universal cellular lipid storage organelle is the so-called lipid storage droplet (LD). Although ubiquitous, LDs share a simple structure composed of a hydrophobic core that harbors the storage lipids, which is shielded by a droplet-specific phospholipid monolayer to which proteins are attached. The current model of LD biogenesis involves an incorporation of the lipid core into the membrane leaflets of the endoplasmic reticulum (ER) followed by a subsequent budding-like maturation of a LD, which ultimately pinches off. Once released, LD volume can increase by localized lipogenesis or fusion of existing droplets. Storage lipids are re-mobilized enzymatically by lipase activity. Lipase regulation in the adipocyte is heavily studied and involves multiple components including catecholamine signaling, the LD-associated proteins Perilipin and comparative gene identification-58 (CGI-58) and at least two lipases named hormone sensitive lipase (HSL) and adipocyte triglyceride lipase (ATGL). LD regulation outside of the adipocyte is poorly understood and only few components are known. However, there is an urgent need to learn more about ectopic fat depots as mislocalized storage of lipids, for example in the liver or muscle, is an eminent health problem associated with insulin resistance or the metabolic syndrome. We developed a laser-scanning cytometer assay to enable 1,536-well screening and combined the results of the small molecules screen with an RNAi database based on lipid storage. Exo1 identified in the primary screen (AID 1519) and several analogs were measured in the lipid storage assay as 24-point concentration-response curves to confirm potency and SAR.
We dispensed 4 uL of cells at 1.25 x 10^6 cells/mL into LoBase Aurora COC 1,536-well plates (black walled, clear bottom) with a bottle-valve solenoid-based dispenser (Aurora) to obtain 5,000 cells/well. Triacsin C (Sigma-Aldrich T-4540), an inhibitor of long-chain fatty acyl CoA synthetase that blocks synthesis of triglycerides, was used as a positive control for lipid under-storage. A total of 23 nL of compound solution of different concentrations were transferred to the assay plates using a Kalypsys pin tool equipped with a 1,536-pin array containing 10-nL slotted pins (FP1S10, 0.457-mm diameter, 50.8 mm long; V&P Scientific). One microliter of oleic acid (400 uM) was added, and the plate was lidded with stainless steel rubber gasket lined lids containing pinholes. After 18-24 h incubation at 24 degree Celsius and 95% humidity, 4 uL of the dyes BODIPY 493/503 (Molecular Probes) and the Cell Tracker Red CMTPX dye (Molecular Probes) were added to the wells to stain lipid droplets and enumerate cell number, respectively. Fluorescence was detected by excitation of the fluorophores with a 488-nm laser on an Acumen Explorer (TTP Lab Tech). The total intensity in channel 1 (500-530 nm) reflected lipid droplet accumulation. Cells were detected using channel 3 (575- 640 nm) with 5-um width and 100-um depth filters. The ratio of the total intensity in PMT channel 1 over total intensity of channel 3 was also calculated. Percent activity was computed relative to an internal control (100% inhibited lipid droplet deposition due to the presence of 20 uM Triacsin C), which was added to 32 wells/plate.
Potency is the fitted concentration of half-maximal effect.

| Compound | activity change, negative = inhibition [%] | Potency |
| --- | --- | --- |
| CCCCc1c(O)nc(SCC(=O)NCCc2ccc(OC)c(OC)c2)[nH]c1=O | 22 | – |
| Cc1cccc(-n2ncc3c2CCCC3NC(=O)Cc2c(C)noc2C)c1C (stereo not given) | – | 14.1 µM (active) |
| COc1ccc(CCNC(=O)C(Sc2ccccn2)c2ccccc2)cc1OC (stereo not given) | 26.7 | – |
| CCOc1ccc(CCNC(=O)Cn2cccc2C(=O)c2ccccc2)cc1OCC | – | 7.91 µM (active) |
| COc1ccc(/C=C(\NC(=O)c2cccs2)C(=O)Nc2ccc(C)cc2)cc1OC | – | 0.141 µM (active) |
| COc1ccc(OC)c(NC(=O)CSc2ncnc3c2cnn3-c2ccccc2Cl)c1 | – | 1.77 µM (active) |
| COc1ccc(NC(=O)NC2(C(=O)N3CCN4CCCC4C3)CCCCC2)cc1 (stereo not given) | 10.5 | – |
| COc1ccc(/C=C(/NC(=O)c2cccs2)C(=O)Nc2ccc(C)cc2)cc1OC | – | 0.25 µM (active) |
| COc1cccc(-n2nnnc2SCC(=O)NCCc2ccc(OC)c(OC)c2)c1 | -22.7 | – |
| CCC(C)(C)NC(=O)C(c1ccc(OC)cc1)N(CCOC)C(=O)CCC(=O)Nc1nccs1 (stereo not given) | – | 19.9 µM (active) |
| O=C(NC1CCCc2c1cnn2-c1ccc(F)cc1F)c1ccccn1 (stereo not given) | – | 0.0112 µM (active) |
| Nc1c(C(=O)C2CC2)sc2nc(-c3ccccc3)cc(C(F)(F)F)c12 | – | 1.58 µM (active) |
| COc1cccc(C(=O)O[C@H]2[C@H](C)NS(=O)(=O)[C@H]3C[C@@H]4C=C[C@]23O4)c1 | 8.12 | – |
| CCN(CC)C(=O)c1sc2nc(-c3cccs3)cc(-c3cccs3)c2c1N | – | 7.91 µM (active) |
| CCOC(=O)c1cc2c(ccn2-c2ccc(F)cc2)n1CC(=O)N(CC)CC | – | 2.17 µM (active) |
| COc1cccc2cc(-c3nnc(SCC(=O)Nc4nc(C)cs4)n3C)oc12 | – | 1.99 µM (active) |
| O=C(Nc1ccc(S(=O)(=O)N2CCCC2)cc1)c1ccc(CN2CCc3ccccc3C2)cc1 | – | 14.1 µM (active) |
| O=C(NC1CCCc2c1cnn2-c1ccccc1F)c1ccccn1 (stereo not given) | – | 0.0079 µM (active) |
| COc1ccc(CCNC(=O)CSc2nc3[nH]ncc3c(=O)n2-c2ccc(Cl)cc2Cl)cc1OC | -19.3 | – |
| COc1cccc(C(=O)O[C@@H]2[C@H](Cc3ccccc3)NS(=O)(=O)[C@H]3C[C@@H]4C=C[C@]23O4)c1 | – | 11.2 µM (active) |

| Compound | activity change, negative = inhibition [%] | Potency |
| --- | --- | --- |
| CNc1cccc2c1C(=O)c1ccccc1C2=O | – | 6.28 µM (active) |
| COc1ccc(NC(=O)NC2(C(=O)N3CCN(C)CC3)CCCCC2)cc1 | 22.7 | – |
| COc1ccc(CC(=O)NCCc2ccc(OC)c(OC)c2)cc1 | 12.7 | – |
| Cc1ccc(-n2ncc3c2CCCC3NC(=O)c2cnccn2)cc1C (stereo not given) | – | 0.141 µM (active) |
| COc1ccc(CCNC(=O)COc2cc(O)c3c(c2)OC(C)(C)CC3=O)cc1OC | 2 | – |
| CCOc1ccc(OCC)c(NC(=O)C2CCN(S(=O)(=O)c3c(C)noc3C)CC2)c1 | – | 0.996 µM (active) |
| CCOC(=O)c1c(C)[nH]c(C(=O)OCC(=O)NCCc2ccc(OCC)c(OCC)c2)c1C | – | 0.888 µM (active) |
| CC(C)N1CCc2c(sc(NC(=O)c3ccc(S(=O)(=O)N4CCCCC4C)cc3)c2C(N)=O)C1 (stereo not given) | -14.3 | – |
| COc1ccc(CCNC(=O)c2ccc(N(C)S(=O)(=O)c3ccc(C)cc3)cc2)cc1OC | – | 14.1 µM (active) |
| CCOc1ccc(CCNC(=O)Cn2cccc2C(=O)c2ccccc2C)cc1OCC | – | 4.99 µM (active) |
| Cc1cc(C(=O)O[C@H]2[C@H](C)NS(=O)(=O)[C@H]3C[C@@H]4C=C[C@]23O4)cc([N+](=O)[O-])c1 | 15 | – |
| COc1ccc(N=Nc2nc(-c3ccccc3)c(-c3ccccc3)[nH]2)cc1 | – | 2.5 µM (active) |
| Cc1ccccc1C(=O)N1CCC(C(=O)Nc2ccc(S(=O)(=O)N3CCCCC3)cc2)CC1 | -14.9 | – |
| COc1ccc(CCNC(=O)c2cc3sc(Cl)cc3n2C)cc1OC | 0 | – |
| COc1ccc(CCNC(=O)[C@H](C)N2C(=O)N3CCc4c([nH]c5ccccc45)[C@@]3(C)C2=O)cc1OC | – | 0.56 µM (active) |
| COCc1ccc(C(=O)NC2CCCc3c2cnn3-c2cc(C)cc(C)c2)s1 (stereo not given) | – | 0.0244 µM (active) |
| CCOc1ccc(CCNC(=O)CN2C(=O)NC3(CCCCC3C)C2=O)cc1OCC (stereo not given) | -25.3 | – |
| CC(=O)c1cc(-c2ccccc2)n(CC(=O)N2CCC(C)CC2)c1C | – | 1.58 µM (active) |
| COc1ccc2c(c1)O[C@@H](c1cccc(C(F)(F)F)c1)[C@H](OC(=O)NCCc1ccc(OC)c(OC)c1)C2=O | – | 4.99 µM (active) |
| Cc1ccccc1NC(=O)NC1(C(=O)N2CCC(O)CC2)CCCCC1 | 12.7 | – |
